{
  "source": "the supplement of paper PMC6555819",
  "data": [
    {"test_system": "VDR:RXRa (NR concentration 270 nM, RXRa partner concentration 90 nM)", "assay": "PBM binding z-score (relative to random genomic background probes); higher = stronger binding; sequences stand for … in GC…GCGATTGACAGCGTAGAATGAAGG", "procedure": "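Protein-binding microarray (Agilent 4x180K custom design, double-stranded 60-nt probes: 5' GC cap, 34-nt variable region, 24-nt constant primer region; full probe sequence given). Purified or IVT nuclear receptor:RXRα heterodimers (3:1 NR:RXRα, mostly 270:90 nM) or homodimers were incubated for 1 h in PBS with 2% milk and no ligand, then detected with Alexa488 antibodies. Fluorescence from o1-orientation probes (~5 replicates averaged) was converted to z-scores against 500 random hg19 background probes. Variable regions are seed direct-repeat (DR0–DR5) sites, all their single-nucleotide variants and half-site ablations.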", "values": [
      {"sequence": "CGAACTAGCTCAAGGACAGTGAATCTCCGCACGC", "PBM binding z-score": -0.322},
      {"sequence": "CGTCCAAGGTCATAGGAGGTCACTGAAGACAGAT", "PBM binding z-score": 7.05},
      {"sequence": "ATCGAAAGGTCGTGAGGTGAGTACACAGAAAGGC", "PBM binding z-score": 4.14},
      {"sequence": "ATCGAAAGGTCGAAGGTGAGTCTACCCACCCGAA", "PBM binding z-score": 3.08},
      {"sequence": "AGTCAAAGGTCAGGACGAGGTAACGTAAAGCACG", "PBM binding z-score": 4.83},
      {"sequence": "AGAATGAGGTTATACGTAGGTCAGGGAAGAAAGT", "PBM binding z-score": 3.34},
      {"sequence": "AAAATGAGGTTAAGATCAGGGAAACAGAATACAT", "PBM binding z-score": 1.35},
      {"sequence": "CGAGCTAGGTCAAAGGACAGTGAAAGGCGACGTA", "PBM binding z-score": 0.97},
      {"sequence": "CCGCGTAGGTTACGAGGGGGCATTCAGTGCGAAT", "PBM binding z-score": 5.31},
      {"sequence": "CGAACTAGGTCACCAGGACAGTGAAGAGGTTGGA", "PBM binding z-score": 1.93},
      {"sequence": "CCTACTGGGCCATTCAGAGGTTATTGATCATATG", "PBM binding z-score": 0.462},
      {"sequence": "ATATGTAGGTTAGGGTCATTCATAAAGTAGGGAA", "PBM binding z-score": 4.67},
      {"sequence": "CCGAGTAGGTAACGAGGGGGCATTCAGTGCGAAT", "PBM binding z-score": 4.19},
      {"sequence": "CCGAGTAGGCTACGAGGGGGCATTCAGTGCGAAT", "PBM binding z-score": 3.16},
      {"sequence": "TCGAGTAGGTTACGGGGGCCTTCAGGGATGAAGA", "PBM binding z-score": 2.11},
      {"sequence": "ATATGTAGGTTACATCCGGGTCATTCTGGCTATG", "PBM binding z-score": 3.69},
      {"sequence": "TAGCCTAGCTCATTCAGGGGCCAGTATAGAAAGC", "PBM binding z-score": -0.541},
      {"sequence": "ATATGTAGGTTAGGGTCATTCAGAAAGTAGGGAA", "PBM binding z-score": 4.7},
      {"sequence": "ATCTCTAGGTCAAAGTTCAGTGAATCCCGAGGAT", "PBM binding z-score": 4.4},
      {"sequence": "ACATGTAGGTTAGGGTCATTCAGAAAGTAGGGAA", "PBM binding z-score": 4.52},
      {"sequence": "CTATGTAGGTTAAGGGGGTCATTCAGTTTGAAAG", "PBM binding z-score": 7.57},
      {"sequence": "TCAGATAGGTAAAGGTGAAAGTCGAACGATATGA", "PBM binding z-score": 0.979},
      {"sequence": "CAAACTAGGTCAAAGGTCAAAGACGAGCCAACCA", "PBM binding z-score": 6.69},
      {"sequence": "GCTTCCGGGTCAAAGGTTATAGCATGAATAGAAT", "PBM binding z-score": 5.69},
      {"sequence": "AGTCAAAGGTCACTAGGTAACGTAAGATTCAGCT", "PBM binding z-score": 5.23},
      {"sequence": "CCTACTGGGCCACGAAAGGTCCTTGATTCAGTGA", "PBM binding z-score": -0.615},
      {"sequence": "TAGCCTAGGTCATTGGGCTAGTATAGTACGCATC", "PBM binding z-score": 2.03},
      {"sequence": "AAATGTAGGTTAAGGGTCATTCAGGTTGGTTCGC", "PBM binding z-score": 5.82},
      {"sequence": "TCGAGTAGGTTACGGGGGCATTTAGGGATGAAGA", "PBM binding z-score": 3.96},
      {"sequence": "ATATGTAGGTTAGCTGGAGTCATTCAGACTAGGC", "PBM binding z-score": 0.533},
      {"sequence": "AATACAGGGTCCTCGTAGGCCAGAGTACGCACAG", "PBM binding z-score": -0.154},
      {"sequence": "CAAACTAGGCCAAGGTCAAAGTCGGTTTGTGCCA", "PBM binding z-score": 4.19},
      {"sequence": "ATATGTGGGTTAGGGTCATTCAGAAAGTAGGGAA", "PBM binding z-score": 4.97},
      {"sequence": "AGTCCAAGTTCACTAGGTAACGTAAGATTCAGCT", "PBM binding z-score": 3.46},
      {"sequence": "TCTCGGAGGACACGAAAAGTCAGAGCTCGACATC", "PBM binding z-score": -0.0283},
      {"sequence": "CAGCCTAGGTGAGGGCCAGTATAGGAGGAACGTT", "PBM binding z-score": -0.634},
      {"sequence": "GCTGCTAGGTCAACTGATGGTCAGCTAGAGCTCG", "PBM binding z-score": 1.5},
      {"sequence": "TCTAGTTGGTCACGGGGGTCACACACGACGGGTA", "PBM binding z-score": 6.57},
      {"sequence": "CCTTACGGGTCACGGTTATAGCACGGGTGGTACG", "PBM binding z-score": 3.87},
      {"sequence": "CCTAGTTGGTCAAGGTCACGCACGCTATAGGTAC", "PBM binding z-score": 4.45}
    ]}
  ]
}
